Read-out in experiment [1]: Vascular cell adhesion molecule 1 (VCAM1), VCAM1 (gene 7412)
Kind of experiment: BSK_4H_VCAM1: BioMAP Diversity Plus: 4H Assay for Vascular cell adhesion molecule 1 (VCAM1) Biomarker Activity (AID 2283033).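 Further: cell-surface VCAM-1 protein measured by ELISA.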 The note with it: primary human endothelial cells (HUVEC); actives raise or lower the signal. In outline:
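HUVEC, 24 h post-dose; VCAM-1 by ELISA. Bidirectional curve fit vs DMSO baseline. Parallel SRB total-protein stain (0.1% SRB after 10% TCA fixation, 560 nm) for cytotoxicity.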

Read-out in experiment [2]: Interferon-gamma inducible Protein 10 (IP10), CXCL10 (gene 3627)
Kind of experiment: BSK_BE3C_IP10: BioMAP Diversity Plus: BE3C Assay for Interferon-gamma inducible Protein 10 (IP10) Biomarker Activity (AID 2283034). Conditions: primary human bronchial epithelial cells; actives raise or lower the signal. The method, boiled down:
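ELISA readout of IP-10 in BE3C system: primary human bronchial epithelial cells, 24 h post-dosing; bidirectional curve fit vs DMSO baseline.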

Read-out in experiment [3]: Monokine induced gamma interferon (MIG), CXCL9 (gene 4283)
As to the kind of experiment: BSK_BE3C_MIG: BioMAP Diversity Plus: BE3C Assay for Monokine induced gamma interferon (MIG) Biomarker Activity (AID 2283035). The note with it: primary human bronchial epithelial cells; actives raise or lower the signal. In outline:
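hu bronchial epithelial 1° cells, 24 h cpd; MIG by ELISA; bidirectional fit, DMSO = baseline.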

Read-out in experiment [4]: Transforming growth factor beta 1 (TGFb1), TGFB1 (gene 7040)
Kind of experiment: BSK_BE3C_TGFb1: BioMAP Diversity Plus: BE3C Assay for Transforming growth factor beta 1 (TGFb1) Biomarker Activity (AID 2283036;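 further: TGF-b1 protein level measured by ELISA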). Conditions: primary human bronchial epithelial cells; actives raise or lower the signal. The method, boiled down:
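Read-out: ELISA for TGF-b1 in primary human bronchial epithelial cultures, 24 h post-dose. Bidirectional curve fitting vs DMSO control; gain or loss of signal both scored.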

Read-out in experiment [5]: Plasminogen activator inhibitor-1 (PAI1), SERPINE1 (gene 5054)
Kind of experiment: BSK_BE3C_PAI1: BioMAP Diversity Plus: BE3C Assay for Plasminogen activator inhibitor-1 (PAI1) Biomarker Activity (AID 2283037). Conditions: primary human bronchial epithelial cells; actives raise or lower the signal. The method, boiled down: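 ELISA read-out of PAI-1 from human bronchial epithelial primary cells, 24 h post-dosing; bidirectional curve fit vs DMSO baseline, gain or loss of signal scored.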

Read-out in experiment [6]: urokinase plasminogen activator (uPA), PLAU (gene 5328)
As to the kind of experiment: BSK_BE3C_uPA: BioMAP Diversity Plus: BE3C Assay for urokinase plasminogen activator (uPA) Biomarker Activity (AID 2283038).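 On outcome: uPA protein level quantified by ELISA in cell cultures; uPA read one day after compound addition.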 The note with it: primary human bronchial epithelial cells; actives raise or lower the signal. In outline: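 Primary human bronchial epithelial cells, uPA measured by ELISA 24 h after dosing. Bidirectional change relative to DMSO; cytotoxicity checked in parallel cultures by sulforhodamine B total-protein staining.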

Read-out in experiment [7]: Urokinase-type plasminogen activator receptor (uPAR), PLAUR (gene 5329)
As to the kind of experiment: BSK_BE3C_uPAR: BioMAP Diversity Plus: BE3C Assay for Urokinase-type plasminogen activator receptor (uPAR) Biomarker Activity (AID 2283039).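 Further: uPAR protein level measured by ELISA on the cells; cells exposed to compound for one day before measurement.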 Conditions: primary human bronchial epithelial cells; actives raise or lower the signal. In outline: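 ELISA readout of uPAR on human lung primary bronchial epithelial cells, 24 h post-dosing. Bidirectional curve fit relative to DMSO vehicle baseline; gain or loss of signal both scored.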

Read-out in experiment [8]: Interleukin-6 (IL6), IL6 (gene 3569)
Kind of experiment: BSK_CASM3C_IL6: BioMAP Diversity Plus: CASM3C Assay for Interleukin-6 (IL6) Biomarker Activity for (AID 2283040). The note with it: primary human coronary artery smooth muscle cells; actives raise or lower the signal.

Read-out in experiment [9]: Tissue plasminogen activator (tPA), PLAT (gene 5327)
As to the kind of experiment: BSK_BE3C_tPA: BioMAP Diversity Plus: BE3C Assay for Tissue plasminogen activator (tPA) Biomarker Activity (AID 2283041).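 Further: tPA level quantified by ELISA one day after compound addition.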 Conditions: primary human bronchial epithelial cells; actives raise or lower the signal. The method, boiled down:
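ELISA read-out of tPA on human primary bronchial epithelial cells, 24 h post-dosing; bidirectional fit vs DMSO negative control/baseline.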

Read-out in experiment [10]: Interleukin-8 (IL8), CXCL8 (gene 3576)
As to the kind of experiment: BSK_CASM3C_IL8: BioMAP Diversity Plus: CASM3C Assay for Interleukin-8 (IL8) Biomarker Activity (AID 2283042).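 Further: IL-8 protein level quantified by ELISA.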 Conditions: primary human coronary artery smooth muscle cells; actives raise or lower the signal.

For 21 compounds, outcome and AC50 results are on record in PubChem BioAssay (EPA / NIEHS).

A structure can be active in one record and inactive in another. The source made the active and inactive calls. How the source made its calls: active means hit-call score of the fitted dose curve at least 0.9, where 1 is the maximum; inactive means score below 0.9.

With `CCOc1ccc2[nH]cc(C(=O)NCc3ccccc3)c(=O)c2n1`, the result in [1], in experiment [2], in experiment [3], in experiment [4], in [5] and in experiment [6] was inactive. Also, the result in experiment [7], in experiment [8], in experiment [9] and in experiment [10] was inactive.

Take `OCCC(F)(F)C(F)(F)C(F)(F)C(F)(F)F`: the outcome in experiment [1], in [2], in [3], in experiment [5], in experiment [6] and in experiment [7] was inactive. Also, the outcome in experiment [8], in [9] and in [10] was inactive.

Take `O=C(O)c1cccc(C(=O)O)c1`: the outcome in experiment [1], in [2], in experiment [3], in experiment [4], in experiment [5] and in [6] was inactive. The result in experiment [7], in experiment [8], in experiment [9] and in experiment [10] was inactive.

With `Cc1ccc(S(=O)(=O)NC(=O)NN2CCCCCC2)cc1`, the result in experiment [1], in experiment [2], in experiment [3], in experiment [4], in experiment [5] and in experiment [6] was inactive. Moreover, the result in [7], in [8], in experiment [9] and in experiment [10] was inactive.

Regarding `c1ccc2c(c1)-c1cccc3c1c-2cc1ccccc13`, the outcome in experiment [1], in experiment [2], in experiment [3], in [4], in experiment [5] and in experiment [6] was inactive. In addition, the result in [7], in experiment [8], in experiment [9] and in experiment [10] was inactive.

With `FC(F)(F)COC(OCC(F)(F)F)OCC(F)(F)F`, the outcome in experiment [1], in experiment [2], in experiment [3], in experiment [5], in experiment [6] and in experiment [7] was inactive. The result in experiment [8], in experiment [9] and in experiment [10] was inactive.

As for `CC[C@H](C)C(=O)O[C@H]1C[C@H](O)C=C2C=C[C@H](C)[C@H](CC[C@@H](O)C[C@@H](O)CC(=O)O)[C@H]21`, the result in [1], in [2], in experiment [3], in experiment [4], in experiment [5] and in experiment [6] was inactive. For the same compound, the result in [7], in experiment [8], in [9] and in experiment [10] was inactive.

With `OC[C@H]1O[C@@H]2O[C@H]3[C@H](O)[C@@H](O)[C@@H](O[C@H]4[C@H](O)[C@@H](O)[C@@H](O[C@H]5[C@H](O)[C@@H](O)[C@@H](O[C@H]6[C@H](O)[C@@H](O)[C@@H](O[C@H]7[C@H](O)[C@@H](O)[C@@H](O[C@H]1[C@H](O)[C@H]2O)O[C@@H]7CO)O[C@@H]6CO)O[C@@H]5CO)O[C@@H]4CO)O[C@@H]3CO`, the result in experiment [1], in experiment [2], in experiment [3], in [4], in experiment [5] and in experiment [6] was inactive. In addition, the result in [7], in experiment [8], in experiment [9] and in [10] was inactive.

On to `CCOC(N)=O`, for which the outcome in experiment [1], in experiment [2], in experiment [3], in [4], in experiment [5] and in experiment [6] was inactive. Moreover, the result in [7], in experiment [8], in experiment [9] and in experiment [10] was inactive.

As to `Cc1ncc([C@@H](CCCCCCc2ccc3c(n2)NCCC3)CC(=O)O)cn1`, the outcome in experiment [1], in [2], in experiment [3], in experiment [4], in experiment [5] and in experiment [6] was inactive. Besides, the result in experiment [7], in experiment [8], in [9] and in [10] was inactive.

As to `NCC(F)(F)C(F)(F)C(F)(F)C(F)(F)F`, the outcome in [1], in experiment [2], in experiment [3], in experiment [5], in [6] and in [7] was inactive. In addition, the outcome in experiment [8], in experiment [9] and in [10] was inactive.

With `FC(F)(F)C(F)(F)C(F)(F)C(F)(F)C(F)(F)C(F)(F)I`, the result in experiment [1], in experiment [2], in experiment [3], in experiment [5], in [6] and in experiment [7] was inactive. Besides, the result in experiment [8], in [9] and in experiment [10] was inactive.

On to `FC(F)C(F)(F)COCC1CO1` (centres undefined), for which the outcome in experiment [1], in experiment [2], in [3], in experiment [5], in [6] and in experiment [7] was inactive. Besides, the outcome in experiment [8], in experiment [9] and in [10] was inactive.

On to `c1ccc2ncccc2c1`, for which the result in experiment [1], in experiment [2], in experiment [3], in [4], in experiment [5] and in experiment [6] was inactive. The outcome in [7], in experiment [8], in experiment [9] and in experiment [10] was inactive.

For the compound `CCCc1ccccc1`, the outcome in experiment [1], in experiment [2], in [3], in experiment [4], in [5] and in experiment [6] was inactive. For the same compound, the outcome in experiment [7], in [8], in experiment [9] and in experiment [10] was inactive.

The term AC50 denotes the midpoint of the concentration-response curve, whichever way the signal moves. As to `O=C(Cl)C(F)(F)C(F)(F)C(F)(F)C(=O)Cl`, the result in [1], in experiment [2], in experiment [3], in experiment [5], in experiment [6] and in [7] was inactive. The result in experiment [8], in [9] and in experiment [10] was inactive. Besides, the concentration at half-maximal activity (AC50) in experiment [5] was 12.2 µM (active).

Regarding `CC(C)CCCCCCOC(=O)C1CCCCC1C(=O)OCCCCCCC(C)C` (centres undefined), the result in [1], in [2], in experiment [3], in [4], in experiment [5] and in [6] was inactive. For the same compound, the outcome in [7], in experiment [8], in experiment [9] and in experiment [10] was inactive.

On to `C[Si](C)(C)C(F)(F)C(F)(F)C(F)(F)F`, for which the result in experiment [1], in experiment [2], in experiment [3], in experiment [5], in experiment [6] and in [7] was inactive. Also, the result in experiment [8], in experiment [9] and in experiment [10] was inactive.

For the compound `O=C(NO)C1(NS(=O)(=O)c2ccc(Oc3ccc(F)cc3)cc2)CCOCC1`, the result in experiment [1], in experiment [2], in [3], in [4], in experiment [5] and in experiment [6] was inactive. Further, the result in [7], in experiment [8], in experiment [9] and in experiment [10] was inactive.

For `C[C@]12C=CC(=O)C=C1CC[C@H]1[C@@H]3C[C@@H](O)[C@](O)(C(=O)CO)[C@@]3(C)C[C@H](O)[C@@]12F`, the outcome in experiment [1], in experiment [2], in [3], in experiment [4], in [5] and in [6] was inactive. For the same compound, the outcome in experiment [7] and in [9] was inactive. In addition, the AC50 in experiment [8] is 0.356 µM (active); in [10], 0.246 µM (active).

`NC(=O)NN=Cc1ccc([N+](=O)[O-])o1`: the outcome in experiment [1], in experiment [2], in [3], in experiment [4], in experiment [5] and in experiment [7] was inactive. Also, the outcome in experiment [8], in experiment [9] and in [10] was inactive. In addition, the AC50 in experiment [6] was 7.99 µM (active).
